Reference: PubChem BioAssay
Several values for one entry are separate records, joined by “and”; a condition that tells them apart may be missing. Equal values may be shown once. Inconclusive results are not listed. For part of these data: Entries with a potency or affinity are not part of this list. Activity calls are given as the source filed them.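 How the source made its calls, unless noted: active means compounds whose cell count with miR-34 switched on is under 0.7 times the count with it off; inactive means the rest.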

What was measured:
[1] = liver-stage malaria parasite growth inhibition, primary screen, cell-based, HepG2, luciferase luminescence, HepG2 viability (AID 624349; in the data active means parasite load remaining mostly below about 12%, no sharp cut-off; inactive means mostly above about 10%;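 further: 100% = mean of DMSO negative control wells on the same plate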); conditions: P. berghei liver stage in HepG2, luciferase luminescence, concentration not given here; parasite load remaining: stronger effect = lower value; viability: measured here: HepG2 viability without parasites
[2] = sensitizers of A549 cells to miR-34 induction, primary screen, imaging, A549 dox-inducible miR-34, nuclei and caspase counts (AID 1347080); conditions: A549 miR-34 inducible, Hoechst nuclei count, 48 h
[3] = biological target: NAD(+) hydrolase SARM1 (Homo sapiens) (UniProt Q6SZW1); assay: SARM1 TIR NADase inhibitors, cell lysate, NAD-Glo luminescence (AID 1508614;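 active means compound whose remaining NAD level is above about 45 nM, limit read from the data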); conditions: SAM-TIR HEK293T lysate NADase, at 1 µM, stronger effect = higher value
[4] = hESC survival regulators, cell-based (AID 493140; call rule not given here;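 further: cells exposed to compounds for four days before counting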); conditions: human embryonic stem cell survival screen; stronger effect = higher value
[5] = biological target: Mitogen-activated protein kinase 7 (Homo sapiens) (UniProt Q13164); assay: ERK5 transactivation activators in reporter cells, primary screen, cell-based, HTS (AID 1508626;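 active means luciferase signal above three times the same-plate solvent-only control wells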;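 further: luciferase driven by Gal4-ERK5 fusion binding five Gal4 sites before minimal TATA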); conditions: HeLa Gal4-ERK5 transactivation, 18 h, at 5 µM, stronger effect = higher value
[6] = biological target: ATP-dependent translocase ABCB1 (Homo sapiens) (UniProt P08183); assay: MDR1 (ABCB1) efflux transporter inhibition, cell-based (AID 377; in the data active means fluorescence slope change above about 50%); conditions: MDR1-expressing cells, fluorescent substrate accumulation slope; stronger effect = higher value; concentration not given here
[7] = polyglutamine-triggered caspase-3 activation inhibitors, cell-based (AID 1583); conditions: polyglutamine-induced caspase-3 activation, cell assay; stronger effect = higher value;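 tested at 10 µM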
[8] = suppressors of polyQ aggregation in yeast, 75Q-TubU reporter (AID 1593); conditions: Yeast 75Q polyglutamine aggregation reporter
[9] = rescue of polyQ-huntingtin neuronal dysfunction in worms, whole organism, C. elegans mechanosensory neurons, N-terminal huntingtin (AID 1599); conditions: touch response, stronger effect = higher value
[10] = inhibitors of mitochondrial cytochrome c release, biochemical, purified mitochondria (AID 1603); conditions: stronger effect = lower value;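 further: mouse liver mitochondria challenged with calcium chloride; signal normalized to the plate average as 100%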
[11] = inhibitors of polyQ protein aggregation (AID 1604); conditions: polyglutamine-induced protein aggregation inhibition assay; stronger effect = higher value; tested at 2.5 µM
[12] = enhancers of glutamate uptake in motor neurons, MN-1 cell line (AID 1612); conditions: MN-1 motor neuron cells, stronger effect = higher value;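 further: tested at 1 µM final; 0% = mean of DMSO vehicle wells on each plate; positive means more glutamate uptake than control and negative means less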
[13] = reducers of polyQ inclusions in PC12 cells, cell-based, NGF-treated PC12, GFPQ80 (AID 1614); conditions: PC12 NGF-treated GFP-polyQ80 inclusion reduction;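 further: lower means fewer inclusions and 0 means no inclusions at all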
[14] = suppressors of polyglutamine aggregation in yeast, 75Q-TubH (AID 1616); conditions: S. cerevisiae 75Q-TubH polyglutamine aggregation suppression; stronger effect = higher value
[15] = kinase inhibitors against Plasmodium liver-stage infection, cell-based, known kinase inhibitor set, luminescence, hepatoma host viability (AID 624392; call rule not given here;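 further: infected cells incubated roughly two days before readout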); conditions: Plasmodium liver stage in hepatoma cells, luciferase luminescence, concentration not given here; liver cell % of control: measured here: host liver cell viability; parasite % of control: stronger effect = lower value
[16] = survival rescue of mitochondrial mutant cells in low glucose, primary screen, MELAS cybrids, Rieske KO mouse fibroblasts, CellTiter-Glo (AID 1508586;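 active means mean z-score across replicates of 1.96 or higher in either the MELAS or the Rieske mutant cell line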;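 further: z relative to plate mean and SD of compound and empty wells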)
[17] = viability rescue of complex I mutant cybrids, primary screen, cell-based, galactose medium, ATP luminescence (AID 1645843;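 active means z-score of at least 1.8 in each of two replicates, scored against plate mean and spread of sample wells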;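 further: positive z means more ATP and so rescue of galactose-driven cybrid death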); conditions: complex I mutant cybrid cells, 72 h, stronger effect = higher value
[18] = stronger effect = lower value, cell number ratio, induced over uninduced
[19] = measured here: relative caspase fold change +Dox/-Dox
[20] = measured here: total cells with miR-34 induction, stronger effect = lower value
[21] = measured here: total cells without miR-34 induction
[22] = MELAS cybrid survival, CellTiter-Glo 48 h, stronger effect = higher value
[23] = Rieske KO mouse fibroblast survival, CellTiter-Glo 72 h

NAD(+) hydrolase SARM1 (Homo sapiens), sequence (Q6SZW1 whole entry, looked up): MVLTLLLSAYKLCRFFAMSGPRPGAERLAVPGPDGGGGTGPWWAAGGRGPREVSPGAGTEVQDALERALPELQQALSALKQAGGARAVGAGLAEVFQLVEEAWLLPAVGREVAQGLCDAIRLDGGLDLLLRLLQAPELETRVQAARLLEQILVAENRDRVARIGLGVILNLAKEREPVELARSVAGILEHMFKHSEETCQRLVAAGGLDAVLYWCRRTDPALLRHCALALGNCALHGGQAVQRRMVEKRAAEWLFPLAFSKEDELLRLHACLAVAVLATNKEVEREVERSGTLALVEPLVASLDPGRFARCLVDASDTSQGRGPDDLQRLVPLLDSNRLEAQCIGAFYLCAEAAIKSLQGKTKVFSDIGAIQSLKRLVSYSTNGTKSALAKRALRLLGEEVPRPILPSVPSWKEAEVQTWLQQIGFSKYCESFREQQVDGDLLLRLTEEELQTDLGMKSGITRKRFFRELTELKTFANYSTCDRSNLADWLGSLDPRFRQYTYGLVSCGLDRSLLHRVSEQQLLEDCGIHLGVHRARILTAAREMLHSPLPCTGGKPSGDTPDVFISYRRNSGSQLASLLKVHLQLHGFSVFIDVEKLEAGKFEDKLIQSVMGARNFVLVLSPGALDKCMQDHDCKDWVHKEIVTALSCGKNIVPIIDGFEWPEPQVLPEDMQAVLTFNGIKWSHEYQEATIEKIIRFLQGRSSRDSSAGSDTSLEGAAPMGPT
ATP-dependent translocase ABCB1 (Homo sapiens), sequence (P08183 whole entry, looked up): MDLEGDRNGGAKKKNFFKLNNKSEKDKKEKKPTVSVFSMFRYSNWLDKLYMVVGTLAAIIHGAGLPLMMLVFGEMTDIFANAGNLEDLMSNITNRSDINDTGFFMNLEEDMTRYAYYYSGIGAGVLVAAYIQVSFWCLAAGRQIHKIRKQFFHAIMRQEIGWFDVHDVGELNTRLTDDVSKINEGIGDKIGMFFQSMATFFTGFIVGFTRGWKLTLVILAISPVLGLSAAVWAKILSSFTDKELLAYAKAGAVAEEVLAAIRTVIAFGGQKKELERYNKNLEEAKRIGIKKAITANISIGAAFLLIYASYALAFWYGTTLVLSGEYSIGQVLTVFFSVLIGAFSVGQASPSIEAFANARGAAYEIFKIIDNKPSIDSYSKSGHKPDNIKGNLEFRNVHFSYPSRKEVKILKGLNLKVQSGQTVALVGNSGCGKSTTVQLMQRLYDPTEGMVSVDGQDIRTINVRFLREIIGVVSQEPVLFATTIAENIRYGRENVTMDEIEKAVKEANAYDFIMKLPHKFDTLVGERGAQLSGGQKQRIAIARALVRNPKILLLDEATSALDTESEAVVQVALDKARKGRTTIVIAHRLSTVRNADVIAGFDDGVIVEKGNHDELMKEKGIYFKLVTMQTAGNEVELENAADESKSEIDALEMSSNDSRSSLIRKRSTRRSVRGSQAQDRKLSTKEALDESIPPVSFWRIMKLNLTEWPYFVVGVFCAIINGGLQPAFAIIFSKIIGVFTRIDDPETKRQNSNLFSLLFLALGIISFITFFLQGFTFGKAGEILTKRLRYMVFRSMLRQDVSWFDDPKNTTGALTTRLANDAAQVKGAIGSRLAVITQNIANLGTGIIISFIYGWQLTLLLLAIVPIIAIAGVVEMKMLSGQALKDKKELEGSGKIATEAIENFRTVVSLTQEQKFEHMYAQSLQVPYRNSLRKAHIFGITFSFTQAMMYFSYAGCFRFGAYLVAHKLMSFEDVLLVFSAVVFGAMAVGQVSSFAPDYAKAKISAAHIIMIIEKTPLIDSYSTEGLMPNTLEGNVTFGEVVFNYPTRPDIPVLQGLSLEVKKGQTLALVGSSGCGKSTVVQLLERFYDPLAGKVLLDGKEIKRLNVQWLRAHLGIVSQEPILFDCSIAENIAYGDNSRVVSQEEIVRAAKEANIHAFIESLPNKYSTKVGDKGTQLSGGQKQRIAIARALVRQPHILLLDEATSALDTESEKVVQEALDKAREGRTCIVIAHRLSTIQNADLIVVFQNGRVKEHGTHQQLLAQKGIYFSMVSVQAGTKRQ
Mitogen-activated protein kinase 7 (Homo sapiens), sequence (Q13164 whole entry, looked up, the tested form may be a part): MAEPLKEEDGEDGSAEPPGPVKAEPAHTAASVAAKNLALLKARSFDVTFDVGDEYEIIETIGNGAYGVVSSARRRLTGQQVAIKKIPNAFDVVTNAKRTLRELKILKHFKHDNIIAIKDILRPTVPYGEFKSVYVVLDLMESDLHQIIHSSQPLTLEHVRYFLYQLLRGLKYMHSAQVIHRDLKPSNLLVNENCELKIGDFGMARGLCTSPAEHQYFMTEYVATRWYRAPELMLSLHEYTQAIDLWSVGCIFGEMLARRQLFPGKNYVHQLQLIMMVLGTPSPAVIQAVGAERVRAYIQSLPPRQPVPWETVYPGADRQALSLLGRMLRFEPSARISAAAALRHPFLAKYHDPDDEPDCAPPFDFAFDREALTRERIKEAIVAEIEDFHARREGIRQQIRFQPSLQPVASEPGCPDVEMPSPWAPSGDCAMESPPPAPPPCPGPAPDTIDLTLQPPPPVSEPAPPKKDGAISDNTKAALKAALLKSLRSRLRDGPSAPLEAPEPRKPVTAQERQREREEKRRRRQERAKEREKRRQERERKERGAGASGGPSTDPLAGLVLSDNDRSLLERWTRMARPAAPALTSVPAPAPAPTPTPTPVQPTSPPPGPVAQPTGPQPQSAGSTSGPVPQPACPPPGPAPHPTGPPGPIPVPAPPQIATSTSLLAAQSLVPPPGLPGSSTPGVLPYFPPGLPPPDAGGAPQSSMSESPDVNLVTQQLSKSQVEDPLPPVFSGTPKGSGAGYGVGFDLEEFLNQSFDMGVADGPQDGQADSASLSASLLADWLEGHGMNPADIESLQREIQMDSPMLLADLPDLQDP

SMILES: O=[N+]([O-])OCC(CO[N+](=O)[O-])O[N+](=O)[O-]
- parasite load remaining [1]: 15.2% (inactive)
- viability [1]: 94.3%
- fold change [2, 18]: 0.846 (inactive)
- fold change [2, 19]: 4.5
- cell count [2, 20]: 10800
- cell count [2, 21]: 12700
- remaining NAD [3]: 10 nM (inactive)

SMILES: Cn1nnnc1SCC1=C(C(=O)O)N2C(=O)[C@@H](NC(=O)[C@H](O)c3ccccc3)[C@H]2SC1
- survival [4]: 7.33 (inactive)
- parasite load remaining [1]: 73.2% (inactive)
- viability [1]: 97.6%
- fold change [2, 18]: 0.871 (inactive)
- fold change [2, 19]: 1.18
- cell count [2, 20]: 9300
- cell count [2, 21]: 10700
- remaining NAD [3]: 10 nM (inactive)
- luciferase signal [5]: 36 AU (inactive)

SMILES: CC[C@]12CCCN3CCc4c(n(c5ccccc45)[C@](O)(C(=O)OC)C1)[C@@H]32
- fluorescence slope change [6]: 15.4% (inactive)
- inhibition [7]: 18.7%
- score [8]: 1.6
- rescue above control [9]: 4.14
- cytochrome c release ratio [10]: 1.05
- inhibition of aggregation [11]: 27%
- glutamate uptake change [12]: -2.93%
- inclusion score [13]: 2.5
- aggregation suppression score [14]: 1.32
- parasite load remaining [1]: 112% (inactive) and 81.9% (inactive) and 58.4% (inactive)
- viability [1]: 102% and 72.1% and 74.9%
- fold change [2, 18]: 0.786 (inactive)
- fold change [2, 19]: 1.26
- cell count [2, 20]: 7940
- cell count [2, 21]: 10100

SMILES: CC(C)CCN1c2nc(Nc3cc(F)c(O)c(F)c3)ncc2N(C)C(=O)C1C (stereo not given)
- liver cell % of control [15]: 87.7% and 90.4% and 106%
- parasite % of control [15]: 35.4% (inactive) and 66.2% (inactive) and 39.4% (inactive)
- fold change [2, 18]: 1.05 (inactive)
- fold change [2, 19]: 0.299
- cell count [2, 20]: 2560
- cell count [2, 21]: 2450
- z-score [16, 22]: 0.0608 (inactive)
- z-score [16, 23]: -0.296

SMILES: Cc1c(Cl)cccc1Nc1ncccc1C(=O)O
- parasite load remaining [1]: 71.2% (inactive)
- viability [1]: 70.4%
- fold change [2, 18]: 0.943 (inactive)
- fold change [2, 19]: 0.763
- cell count [2, 20]: 9020
- cell count [2, 21]: 9560
- z-score [16, 22]: 0.72 (inactive)
- z-score [16, 23]: 0.0323

SMILES: CC1CCN(C(=O)CC#N)CC1N(C)c1ncnc2[nH]ccc12 (stereo not given)
- liver cell % of control [15]: 104% and 99.8%
- parasite % of control [15]: 80.9% (inactive) and 77.3% (inactive) and 45.5% (inactive)
- fold change [2, 18]: 0.908 (inactive) and 0.927 (inactive)
- fold change [2, 19]: 0.692 and 0.73
- cell count [2, 20]: 9120 and 9790
- cell count [2, 21]: 10000 and 10600
- z-score [16, 22]: -0.285 (inactive) and -0.386 (inactive)
- z-score [16, 23]: -0.101 and -0.511

SMILES: CN(C)CCC=C1c2ccccc2COc2ccccc21
- fold change [2, 18]: 0.942 (inactive)
- fold change [2, 19]: 2.06
- cell count [2, 20]: 8300
- cell count [2, 21]: 8810
- z-score [17]: -0.535 (inactive)

SMILES: CCC(=O)O[C@]1(C(=O)SCF)C(C)CC2C3CC(F)C4=CC(=O)C=C[C@]4(C)[C@@]3(F)C(O)C[C@@]21C (stereo not given in full)
- fold change [2, 18]: 0.897 (inactive)
- fold change [2, 19]: 1.65
- cell count [2, 20]: 6980
- cell count [2, 21]: 7780
- z-score [17]: 1.79 (inactive)

SMILES: COc1cc(CC(CO)C(CO)Cc2ccc(O)c(OC)c2)ccc1O (stereo not given)
- fold change [2, 18]: 1.4 (inactive)
- fold change [2, 19]: 0.831
- cell count [2, 20]: 8290
- cell count [2, 21]: 5940
- z-score [17]: 0.405 (inactive)

SMILES: O=c1c(OC2OC(CO)C(O)C(O)C2O)c(-c2ccc(O)c(O)c2)oc2cc(O)cc(O)c12 (stereo not given)
- fold change [2, 18]: 0.911 (inactive) and 0.974 (inactive)
- fold change [2, 19]: 0.962 and 2.15
- cell count [2, 20]: 4950 and 10100
- cell count [2, 21]: 5430 and 10300
- z-score [17]: -1.74 (inactive) and 0.575 (inactive)
